# ERG-DNA inh: blocks human ERG Ets domain binding to DNA. P11308. fluorescence polarization, His-ERG Ets domain / labelled DNA. Potency, µM (highest dose often 76.9 µM), usual class: inhibitors. 370,000 compounds, 0.028% hits. AID 624246; active = well fitted inhibition curve with a large enough effect in the polarisation, with a control signal flat; inconclusive = small, poorly fitted or top-dose-only effect, or effect the other way, or a change in a side signal; inactive = no such curve, though single readings can be large or run the other way; the % refers to the polarisation;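 also: polarization taken with two DNA probes labelled with fluorescein and Texas red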
# Target sequence (P11308 whole entry, looked up, the tested form may be a part): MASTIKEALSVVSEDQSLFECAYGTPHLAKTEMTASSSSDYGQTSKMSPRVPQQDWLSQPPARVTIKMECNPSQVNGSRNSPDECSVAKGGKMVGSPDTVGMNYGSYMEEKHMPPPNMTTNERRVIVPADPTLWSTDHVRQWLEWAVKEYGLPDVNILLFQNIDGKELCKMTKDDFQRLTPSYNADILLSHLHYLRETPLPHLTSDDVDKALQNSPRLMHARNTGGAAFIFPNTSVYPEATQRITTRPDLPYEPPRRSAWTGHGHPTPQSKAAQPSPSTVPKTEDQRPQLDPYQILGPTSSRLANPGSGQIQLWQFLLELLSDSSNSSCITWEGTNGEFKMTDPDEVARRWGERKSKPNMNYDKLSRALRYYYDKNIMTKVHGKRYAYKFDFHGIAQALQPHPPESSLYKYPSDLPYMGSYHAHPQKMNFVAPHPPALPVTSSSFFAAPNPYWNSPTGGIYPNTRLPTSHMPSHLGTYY
#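 His-tagged ERG Ets domain (1 uM in the protein solution; 300mM KCl, 50mM Tris-HCl, 1mM EDTA, 1mM DTT, pH 7.5) received compound, then a probe mix of 5 nM fluorescein-DNA and 100nM Texas-615-DNA. Fluorescence polarization was read for both dyes.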
# CCT modulator: cytosolic chaperonin activity modulation. AID 651819. purified chaperonin ATPase assay, HTRF ADP detection, 30 min. 360,000 compounds, 0.3% hits. activity change, % (no concentration beside the values), hits read low; in the data active = activity change below about -30%
#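 We incubate TRiC, 40 or 20 nM final, with library compounds at 76 uM and 10 uM ATP for 30 min at 37 °C. ADP formed is detected with Transcreener HTRF reagents after 30 min at room temperature.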
# Mm-Cpn inhibitor: M. maripaludis TRiC chaperonin inhibition; purified Mm-Cpn ATPase, ADP Transcreener TR-FRET; Potency, µM (top dose mostly 76.9 µM), usual class: inhibitors; 330,000 compounds, 0.031% hits; also: nearly all actives have a fitted effect of over 80% in size
#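 ATPase read-out: TR-FRET ADP immunoassay (anti-ADP Eu cryptate vs ADP-d2), ex 320 nm, em 590/665 nm; signal drops as ADP forms. Enzyme 25 nM, ATP 10 uM, 30 min at 37°C after 10 min compound preincubation.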
# RGS4 inhibitor: human RGS4 inhibition; 390,000 compounds, 0.039% hits; AID 504845; Potency, µM (highest dose often 114 µM), most hits filed as inhibitors; Transcreener GDP fluorescence polarization, RGS4-accelerated GTP hydrolysis; also: nearly all actives have a fitted effect of over 75% in size
# Target sequence (P49798 whole entry, looked up): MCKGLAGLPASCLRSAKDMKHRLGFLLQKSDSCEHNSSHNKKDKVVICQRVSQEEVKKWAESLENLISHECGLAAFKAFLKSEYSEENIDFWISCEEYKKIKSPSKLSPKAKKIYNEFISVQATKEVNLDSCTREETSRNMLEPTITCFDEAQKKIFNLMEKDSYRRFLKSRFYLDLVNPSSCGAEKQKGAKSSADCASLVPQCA
#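 MLSMR compounds (23 nl, pin-transferred) preincubated 10 min at room temperature with a 500nM (2x) first reagent, then RGS4 at 900nM (2x) plus Transcreener GDP mix added; fluorescence polarization (620/688 nm) read before and after 90 min at 30 °C.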
# PTHR1 agonist: PTHR1 (human) receptor agonism; Q03431; HEK293 GP2 PTHR1 cells, GloSensor cAMP luminescence, 1 h; Potency, µM (top dose mostly 115 µM), usual class: activators; 410,000 compounds, 0.075% hits; AID 743266; also: nearly all actives have a fitted effect of over 55% in size
#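 HEK-293-derived GP2 cells expressing PTHR1 and a GloSensor cAMP reporter, 3,000/well, plated overnight, given luciferin plus IBMX (each 0.5 mM as added) for 1 h at 37 °C, then compound for 1 h at 37 °C. Luminescence was read after 15 min at room temperature.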
# A number is an active result; 0 = inactive; ? = inconclusive; - = no result shown; ! = not active in a repeat; [ ] = dose if it differs, or a comment. An excerpt weighted towards active compounds, which were near 0.36% of everything screened. Unless noted, calls follow the shape of the dose curve; as a rule, active = well fitted curve in the direction sought with a large enough effect; inconclusive = small, poorly fitted or top-dose-only effect, or another doubt; inactive = no such curve, though single readings can be large; an effect the other way counts as inactive or inconclusive.
SMILES,ERG-DNA inh,CCT modulator,Mm-Cpn inhibitor,RGS4 inhibitor,PTHR1 agonist
Nc1nc(-c2cccc(Br)c2)cs1,0,0,0,0,5.62µM
O=c1cc(-c2ccc(O)cc2)oc2c(-c3c(O)cc(O)c4c(=O)cc(-c5ccc(O)cc5)oc34)c(O)cc(O)c12,0,0,0,0,0
Cc1cc2nc(-c3ccc(OCc4ccccc4C)cc3)cc(C(F)(F)F)n2n1,0,-,-,0,0
COc1ccc([C@H]2CN(CCc3ccccc3)C(=O)[C@@H]2CC(=O)Nc2ccccc2)cc1,-,-42.6,-,-,0
NCCCC[C@@H](N)C(=O)O,-,-,-,0,-
CC(=O)OCC(NC(=O)C(C)NC(=O)OC(C)(C)C)C1OC(n2cc(F)c(=O)[nH]c2=O)C(OC(C)=O)C1OC(C)=O (configuration not stated),-,-,-,0,-
COc1ccc(-c2[nH]nc3nc(N4CCN(C(=O)c5ccoc5)CC4)cc(C(F)(F)F)c23)cc1,-,-39.9,-,-,0
O=C(Cc1cccs1)N1CCN(S(=O)(=O)c2ccc(Cl)c(C(F)(F)F)c2)CC1,0,-69,0,0,0
CNC(=O)C[C@H]1C(=O)N(CCc2ccccc2)C[C@@H]1c1ccc(OC)cc1,-,0,-,-,0
Cc1cc(C(=O)OCC(=O)NCCc2ccccc2)c2ccccc2n1,0,0,0,0,0
Cc1cc(SCC(=O)c2ccc(O)c(O)c2)nc2ccccc12,0,0,0,0,0
COc1ccc(NC(=O)CN2CCN(c3c(C)cc(C)cc3C)CC2)cc1,0,0,0,0,0
Cc1ccc(C)c(N(C)C(=O)c2ccc3c(=O)n4c(nc3c2)CCCCC4)c1,0,-72,0,0,0
Cc1cc(C(=O)OCC(=O)Nc2cc(C)on2)c2ccccc2n1,0,-35.1,0,0,0
CC1=C(SCc2ccccc2)C(=O)c2ccccc2C1=O,0,0,-,0,0
Cc1ccc(NC(=O)CCC(=O)NNC(=O)C(C)(C)C)c(C)c1,0,-92,0,0,0
Cc1ccccc1NC(=O)CC(C)S(=O)(=O)c1ccc2c(c1)NC(=O)CO2 (configuration not stated),0,-63,0,0[11.4 µM],0
O=C(NCCOC(=O)c1ccc(C(=O)OCCNC(=O)c2cccnc2)s1)c1cccnc1,0,-55.8,0,0,0
COc1cccc2c1C(=O)c1c(O)c3c(c(O)c1C2=O)CC(O)(C(C)=O)CC3OC1CC(N(C)C)C(O)C(C)O1 (configuration not stated),1µM,0,-,0,0
CC(=O)c1ccc(NC(=O)COc2ccccc2-c2nc(-c3ccc(C)cc3)no2)cc1,0,-,-,0,0
COc1ccc(CNC(=O)CSCc2nc(-c3ccccc3C)oc2C)cc1,0,-,-,0,0
CCOC(=O)Cn1c(=O)n(CC2CCCO2)c2nc(-c3cccc(C)c3)nc(C(N)=O)c21 (configuration not stated),0,-,-,0,0
O=C(CCCCn1c(=O)c2ccccc2n(Cc2ccccc2F)c1=O)NCc1ccccc1Cl,0,-,-,0,0
CNC(=S)N1C2CCCC1CC(NC(=O)c1ccc(C)cc1)C2 (configuration not stated),0,-48.2,-,0,0
C/C=C/C(=O)[C@@H](C)[C@@H](/C=C/C[Si](C)(C)C)c1ccccc1,-,-,-,0,-
SMILES,ERG-DNA inh,CCT modulator,Mm-Cpn inhibitor,RGS4 inhibitor,PTHR1 agonist
CCOC(=O)c1ccc(NC(=O)CSc2c(C(C)C)cnc3c2c(=O)n(C)c(=O)n3C)cc1,0,-,-,?,?
O=C(CCc1cn(Cc2ccc(F)cc2)c2ccccc12)NCCc1ccc(Cl)cc1,0,-,-,0,0
COc1ccc(C)cc1-n1cnc2sc(C)c(C)c2c1=O,-,0,-,-,0
O=C(Cn1nc(-c2ccccc2)nc(Cc2ccccc2)c1=O)Nc1ccc(Cl)cc1,0,-,-,0,0
O=C(Nc1c(F)cc(F)cc1Br)c1ccco1,0,-101.1,0,0,0
N/C(=N\OC(=O)c1ccccc1)c1ccn[nH]1,0,-30.7,?,0,0
O=C(COC(=O)c1cc(-c2cccc3ccccc23)nc2ccccc12)NC1CCS(=O)(=O)C1 (configuration not stated),?,-112,?,0,0
CC1CCN(C(C(=O)Nc2ccc3c(c2)OCO3)c2ccccc2)CC1 (configuration not stated),0,-84.0,0,0,0
Cc1ccc(C(=O)N/N=c2\oc3ccccc3cc2C(N)=O)cc1,0,-30.2,0,0,0
COCCNS(=O)(=O)c1ccc(-c2ccc(Cl)cc2)cc1,0,-40.0,0,0,0
OC(c1ccccc1)(c1nc(-c2cccc(C(F)(F)F)c2)cs1)C(F)(F)F (configuration not stated),-,0,-,-,0
Cc1ccc(-c2cc(C(=O)Nc3ccc4c(c3)OCCO4)c3ccccc3n2)cc1,0,-33,0,0,0
CCC(=O)N1c2ccc(S(=O)(=O)CCC(=O)Nc3ccc(Br)c(C)c3)cc2CC1C (configuration not stated),0,-,-,0,0
COc1ccc(C)cc1NC(=O)c1ccc2nc(Cc3ccccc3)oc2c1,0,-,-,0,0
CCN(c1ccccc1)S(=O)(=O)c1c(-c2ccc(C)cc2)csc1C(=O)OC,0,-,-,0,0
COc1ccc(NC(=O)c2oc3ccc(S(=O)(=O)N(C)C4CCCCC4)cc3c2C)cc1Cl,0,-,-,0,0
COc1ccc(NC(=O)CN2CCN(c3ccc(C)cc3C)CC2)cc1,0,-55,0,0,0
NC(C(=O)O)c1cccc(O)c1 (configuration not stated),-,-,-,0,-
COc1ccc(N(CC(=O)Nc2cc(Cl)ccc2C)S(=O)(=O)c2c(C)n[nH]c2C)cc1,0,-58.7,0,0,0
CC/C=C\C/C=C\C/C=C\C/C=C\C/C=C\C/C=C\CCC(=O)O,-,-,-,0,-
NC(=O)C1CCN(c2nc(-c3cccc4sc5ccccc5c34)cs2)CC1,-,-,0,-,-
Cc1ccc(CNC(=O)c2cccc(Nc3nc4ccccc4n4nnnc34)c2)cc1,0,-,-,0,0
Cc1cc2c(N)cccc2nn1,11.2µM,0,0,0,0
CCCCCCCn1ccc(O)c(CC(=O)OC)c1=O,0,0,0,0,50.1µM
Cc1ccc(S(=O)(=O)N2CCCC(C(=O)O)C2)s1 (configuration not stated),0,-94,0,?,0
SMILES,ERG-DNA inh,CCT modulator,Mm-Cpn inhibitor,RGS4 inhibitor,PTHR1 agonist
CCc1ccc(NC(=O)C(Cc2ccccc2)NS(=O)(=O)c2ccc3c(c2)c(=O)n(C)c(=O)n3C)cc1 (configuration not stated),0,-,-,0,0
CCOC(=O)c1ccc(N2CCN(c3ccc(F)cc3)CC2)c(NC(=O)Nc2ccc(CC)cc2)c1,0,-,-,0,?
COc1ccc(NC(=O)c2cccnc2NCCc2ccccc2)cc1,0,0,0,0,0
CN(C)S(=O)(=O)c1cccc(NC(=O)c2cc(-c3cccs3)nc3ccccc23)c1,-,-32,?,0,0
CCC(CC)c1nn2c(=O)cc(COc3ccc(NC(=O)c4ccc(Cl)cc4)cc3)nc2s1,0,-,-,0,0
CC(=NCCCn1ccnc1)c1c(C)[nH]n(-c2ccc([N+](=O)[O-])cc2)c1=O,0,0,39.8µM,0,0

# Compound activity: PubChem BioAssay, National Center for Advancing Translational Sciences (NCATS)
